Data reported in PubChem BioAssay.
Activity calls are given as the source filed them.

These molecules were tested on XIP peptide (Xip251-270) binding (assay: small-molecule binders of XIP peptide, primary screen, biochemical, small-molecule microarray, fluorescence 635/667 nm, 0.1 µg/mL protein (AID 1182)). Details: fluorescent protein binding, 635 nm, higher = more signal, called active from +8 up or from −8 down.

Composite z-score, inactive:
CO[C@@H]1COC(=O)CC=C[C@@H](C)[C@@H]2C=C[C@H](O)[C@@H](COC(=O)CCC[C@H]1C)O2 0.0426
COc1ccc(O[C@H]2C=C[C@@H](c3ccccc3)O[C@@H]2COC(=O)CCC(C)=NOCC[C@@H]2C=C[C@H](OC(C)=O)[C@@H](COC(C)=O)O2)cc1 0.543
CO[C@@H]1COC(=O)[C@H](C)NC(=O)[C@@H](C)COC(=O)CCC[C@H]1C 0.144
O=C1C[C@@H](O)[C@@H](O)[C@@H]2[C@@H]3C(=O)N(Cc4ccc5c(c4)OCO5)C(=O)[C@@H]3CC[C@@H]12 0.0648
CCOC(=O)[C@H](Cc1ccccc1)NC(=O)CCC1CC(OC(=O)NCc2ccc3c(c2)OCO3)CC2(CCCC(COC(=O)NCC3CCCCC3)O2)O1 (stereo not given in full) -0.292
COc1ccc(O[C@H]2C=C[C@@H](c3ccccc3)O[C@@H]2COC(=O)N2CCCCC2)cc1 -0.275
Cc1ccc(S(=O)(=O)N[C@@H]2COC(=O)[C@H](C)COC(=O)CC=C[C@H]2C)cc1 -0.396
O=C1[C@H]2[C@H]3[C@H](O)[C@H](O)CC(=NO[C@@H]4O[C@H](CO)[C@@H](O)[C@H](O)[C@H]4O)[C@@H]3CC[C@H]2C(=O)N1Cc1ccc2c(c1)OCO2 0.297
COc1ccc(OC[C@H]2Cc3c(-c4ccccc4)nc4c(c3CO2)CN(CCOc2ccccc2)CC4)cc1 1.22
O=C1[C@H]2[C@H]3[C@H](O)[C@H](O)CC(=NOCc4ccccc4)[C@@H]3CC[C@H]2C(=O)N1C1CCCCC1 -0.112
CC(C)=NOCc1cccc(-c2cc(-c3ccccc3)no2)c1 1.13
CCOC(=O)[C@H](Cc1ccccc1)NC(=O)CCC1CC(OC(=O)NCCc2ccc(F)cc2)CC2(CCCC(COC(=O)NCC(c3ccccc3)c3ccccc3)O2)O1 (stereo not given in full) -0.295
CC(C)=CCCC(C)=CCON=C1[C@H]2CCn3c(=O)n(C)c(=O)n3[C@H]2[C@H](O)[C@@H]2O[C@H]12 0.258
C=CC[C@@H]1C=C[C@H](ON=C(C)CCN2CCc3nc(CC)c(CC)cc3C2)[C@@H](CO)O1 0.0621
CCCNC(=O)OC[C@H]1O[C@H](CCON=CC[C@@H]2C=C[C@H](OC(C)=O)[C@@H](COC(C)=O)O2)C=C[C@@H]1Oc1ccc(OC)cc1 0.27
O=C1[C@H]2[C@H]3[C@H](O)[C@H](O)CC(=NOC[C@@H](O)COCc4ccco4)[C@@H]3CC[C@H]2C(=O)N1c1ccc(F)cc1F -0.233
C[C@@H]1C=CCC(=O)OC[C@H](C)C(=O)N2CCC[C@H]2C(=O)OC1 -0.318
COC(=O)[C@H](C)NC(=O)CCC1CC(OC(=O)NCCc2ccc(F)cc2)CC2(CCCC(COC(=O)NCCc3ccc(Cl)cc3)O2)O1 (stereo not given in full) 0.503
CCCNC(=O)OC[C@H]1O[C@H](CCON=C2[C@H]3CCn4c(=O)n(-c5ccccc5)c(=O)n4[C@H]3[C@H](O)[C@@H]3O[C@H]23)C=C[C@@H]1Oc1ccc(OC)cc1 0.118
COc1ccc(O[C@H]2C=C[C@@H](c3ccccc3)O[C@@H]2COC(=O)CCC(C)=NOC[C@@H](C)[C@H](OCc2ccccc2)C(C)C)cc1 0.294
CCOC(=O)[C@H](CC(C)C)NC(=O)CCC1CC(OC(=O)NCc2cccc3ccccc23)CC2(CCCC(COC(=O)NCCc3ccccc3OC)O2)O1 (stereo not given in full) 1.05
CCc1cc2c(nc1CC)CCN(CCC(C)=NO[C@@H](C)c1cc(-c3c(C)cc(C)cc3C)no1)C2 -0.712
COc1cccc([C@H]2Oc3ccc(OC)cc3C(=NOC(C)CN3CCCc4nc(C)c(C)cc43)[C@@H]2O)c1 (stereo not given in full) 0.22
CO[C@H]1COC(=O)[C@H](C)COC(=O)CC=C[C@@H](C)[C@H](OC)COC(=O)CC=C[C@@H]1C 0.159
O=C1[C@H]2[C@H]3[C@H](O)[C@H](O)CC(=NO[C@@H]4O[C@H](CO)[C@@H](O)[C@H](O)[C@H]4O)[C@H]3CC[C@H]2C(=O)N1Cc1ccc2c(c1)OCO2 -0.0799
CCOC(=O)NN=C1C[C@@H](O)[C@@H](O)[C@@H]2[C@@H]3C(=O)N(C4CCCCC4)C(=O)[C@@H]3CC[C@H]12 0.67
Cc1cc(C)c(-c2cc([C@H](C)ON=C3[C@H]4CCn5c(=O)n(-c6ccccc6)c(=O)n5[C@H]4[C@H](O)[C@@H]4O[C@H]34)on2)c(C)c1 2.08
O=C1[C@H]2[C@H]3[C@H](O)[C@H](O)CC(=NOCc4ccccc4)[C@H]3CC[C@H]2C(=O)N1C[C@@H]1CCCO1 -0.344
C=CC[C@@H]1C=C[C@H](ON=C[C@@H](OC)[C@H](C)C=CCC(=O)OC)[C@@H](CO)O1 -0.0604
COC(=O)C1=C(C)N(Cc2ccccc2)[C@]23O[C@](C(=O)OC)(C(=O)N2[C@@H]1c1ccccc1)[C@H]1CCOC(=O)[C@H]13 0.303
O=C(NN=C1C[C@@H](O)[C@@H](O)[C@@H]2[C@@H]3C(=O)N(c4cccc(Oc5ccccc5)c4)C(=O)[C@@H]3CC[C@H]12)OCc1ccccc1 -0.132
CC(CCN1CCCCc2nc(C)c(C)cc21)=NOC(C)CN1CCCCc2nc(C)c(C)cc21 (stereo not given) 0.29
CC(C)CON=C1C[C@@H](O)[C@@H](O)[C@@H]2[C@@H]3C(=O)N(C[C@@H]4CCCO4)C(=O)[C@@H]3CC[C@H]12 -0.125
CC(CCN1CCc2nc(-c3ccccc3)c(-c3ccccc3)cc2C1)=NO[C@@H](C)c1cn([C@H](CO)Cc2ccccc2)nn1 -0.416
C=COC[C@H]1CN2[C@@H](CC[C@@H](C)[C@@H]2c2ccc(Br)cc2)C(=O)O1 0.299
